Bioassay records as filed in PubChem BioAssay.
In the library only some 2.3% were active in any assay of this set; here they are far more common.
CHO-K1 Ca PAM = nonselective activator or artifact in parental CHO-K1 calcium assay. ATP EC20, Fluo-8 calcium fluorescence; 0% at ATP EC20, 100% at ATP max. activation, % at 3 µM. hit rate 0.02% among 360,000;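 active = activation above the run cutoff, the mean activation of all test compounds plus 3 SD, cut at about 40% in these data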;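 also: peak over basal fluorescence ratio in a 140 s read after ATP addition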
CHRM1 agonist = agonists of human M1 muscarinic receptor. P11229. CHO-K1 hM1, Fluo-8 calcium fluorescence, agonist mode; 0% DMSO, 100% acetylcholine EC100. activation, % at 3 µM. hit rate 0.33% among 360,000. AID 588814;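 active = activation above the run's mean compound activation plus 3 SD, cut at about 16% in these data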;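 also: peak over basal fluorescence ratio within a 140 s kinetic read after compound addition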
Target sequence (P11229 whole entry, looked up): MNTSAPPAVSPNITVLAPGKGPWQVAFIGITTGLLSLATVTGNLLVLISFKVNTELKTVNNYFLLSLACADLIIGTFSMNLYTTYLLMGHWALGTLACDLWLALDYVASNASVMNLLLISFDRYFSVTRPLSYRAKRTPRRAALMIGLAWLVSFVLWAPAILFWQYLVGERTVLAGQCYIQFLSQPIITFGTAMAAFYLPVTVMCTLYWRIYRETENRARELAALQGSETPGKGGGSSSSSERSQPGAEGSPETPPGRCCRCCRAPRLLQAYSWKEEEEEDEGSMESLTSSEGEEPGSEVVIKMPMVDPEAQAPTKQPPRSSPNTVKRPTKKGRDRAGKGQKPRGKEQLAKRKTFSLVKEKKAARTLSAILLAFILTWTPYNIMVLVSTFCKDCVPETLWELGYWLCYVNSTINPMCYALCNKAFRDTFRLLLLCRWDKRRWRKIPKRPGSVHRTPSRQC
CHRM1 PAM = human CHRM1 positive allosteric modulation; P11229; CHO-K1 hM1, Fluo-8 calcium fluorescence, ACh EC20; 0% = ACh EC20, 100% = maximal ACh; activation, % at 3 µM; hit rate 0.088% among 360,000; AID 588819; in the data active = activation above about 19%, passing the limit was not always enough
M1 ag parental = nonselective activator or artifact in parental CHO-K1 cells. Fluo-8 calcium fluorescence; scaled to maximal ATP response, vehicle zero. activation, % at 3 µM. hit rate 0.48% among 360,000. AID 602248; in the data active = activation above about 15%;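 also: untransfected CHO-K1 host cells lacking M1 receptor as counterscreen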
CHO-K1 Ca antag = counter-screen for M1 antagonists: effect in parental CHO-K1 cells; ATP-induced calcium, Fluo-8 fluorescence; inhibition, % at 3 µM; hit rate 0.6% among 360,000;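 active = inhibition above a per-plate cutoff, the plate's mean sample inhibition plus 3 SD, cut at about 24% in these data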;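 also: 0% = DMSO plus EC80 ATP and 100% = DMSO alone without ATP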
M1 antag = antagonists of human M1 muscarinic receptor; P11229; inhibition, % at 3 µM; AID 588852; CHO-K1 hM1, Fluo-8 calcium fluorescence, ACh EC80 antagonist; hit rate 1.3% among 360,000;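 active = percent inhibition above its own plate's cutoff, namely the mean of that plate's compound wells plus 3 SD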;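 also: peak over basal fluorescence ratio during 140 s after agonist addition; 0% = ACh EC80 plus DMSO and 100% = DMSO alone without agonist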
The depositor's hits bear a star; . = no result shown.

SMILES	CHO-K1 Ca PAM	CHRM1 agonist	CHRM1 PAM	M1 ag parental	CHO-K1 Ca antag	M1 antag
COc1cccc(Nc2ncnc3ccc(Br)cc23)c1	-12	-6	-4	0	1	0
Cn1cnc2cc(NCc3ccccc3Cl)ccc21	8	-11	2	2	-6	-8
CN(C(=O)c1ccc2c(c1)SC1=NS(=O)(=O)CCN12)C(c1ccccc1)c1ccccc1	5	-8	-21	4	3	41*
COc1ccc(S(=O)(=O)N2CCOCC2)cc1NC(=O)c1ccc(S(=O)(=O)N2CCCCC2)cc1	-15	-8	6	0	-15	-10
Fc1ccc2[nH]c3c(N4CCN(c5ccccc5)CC4)ncnc3c2c1	-5	7	-18	11	27*	54*
NNC(=O)c1sccc1OCc1ccc(F)cc1	11	-1	12	1	-3	-12
COc1ccc(C(=O)NC2CC3CCCC(C2)N3Cc2ccccc2)cc1 (centres undefined)	-21	-9	-12	0	3	10
Cc1nc2cc3c(=O)n(C)cnc3cc2n1Cc1ccccc1	-2	1	5	0	-1	-9
c1ccc(Oc2cccc(OCCCCN3CCCC3)c2)cc1	19	-11	-28	3	-4	40*
COc1ccc(C(CNc2ncnc3sccc23)N(C)C)cc1OC (centres undefined)	6	-8	7	1	-16	-11
Cc1noc(C)c1CSCC(=O)Nc1nc(-c2ccc(F)c(F)c2)cs1	-24	-1	-16	6	17	35*
O=C1NC[C@@H](CCCCN2C[C@H](Cc3ccccc3)N(CC3CCCCC3)C(=O)C2=O)N(Cc2ccccc2)C1=O	-10	.	.	17*	-5	.
CC1(C(=O)NC2CCCC2)CCC(=O)N1CCOc1ccccc1 (centres undefined)	3	-2	4	0	28*	6
Cc1c(/C=N/NC(=O)c2sc3ccccc3c2Cl)cnn1C	3	-1	6	0	26*	-7
CN(C)c1ccc(CNc2ncnc3sccc23)cc1	-16	-8	-6	10	25*	11
O=C(COc1ccc(Cl)cc1)NCc1ccncc1	7	-8	8	1	-11	-12
CCCCOc1ccc(S(=O)(=O)N2CCN(c3ccc(N4CCN(CC)CC4)nn3)CC2)cc1	5	-5	-5	2	-8	-7
Cc1cccc(C(=O)NCC(=O)N2CCN(c3ccc(Cl)cc3)CC2)c1	12	0	1	16*	-13	3
Cc1ccc(C)c(N2CCN(C(=O)c3ccc(CS(=O)(=O)c4ccccc4C)o3)CC2)c1	-8	-1	-4	3	25*	18
CN(Cc1nccs1)C(=O)c1cc(COc2cccc3cnccc23)on1	-15	4	-10	16*	15	23
OC(COCc1ccco1)CN1CCN(C(c2ccccc2)c2ccccc2)CC1 (centres undefined)	10	-5	-21	0	-9	67*
Cc1ccc(S(=O)(=O)N(C)C)cc1NC(=O)C1CCCN(C(=O)c2ccc(Cl)cc2)C1 (centres undefined)	-16	-2	3	1	5	-10
COc1ccc(C(=O)NNC(=S)NC(=O)c2cc(-c3ccccc3)nc3ccccc23)cc1	6	3	5	30*	-20	-23
Nc1ccccc1C(=O)NCc1ccc(Cl)cc1	20	-3	11	0	-5	-8
COC(=O)c1sc(NC(=O)CSc2nnnn2-c2ccc(C)cc2C)nc1C	-6	1	9	0	26*	-6
SMILES	CHO-K1 Ca PAM	CHRM1 agonist	CHRM1 PAM	M1 ag parental	CHO-K1 Ca antag	M1 antag
OCCC1CN(Cc2nc(-c3ccccc3)cs2)CCN1CCc1ccccc1 (centres undefined)	14	-10	-19	16*	2	14
COc1ccc(C(c2nnnn2C(C)(C)C)N2CCN(C/C=C/c3ccccc3)CC2)cc1 (centres undefined)	3	-5	-25	0	-9	29
Cc1c(Cl)cccc1NC(=O)CCN1CCCCC1	8	-5	-1	0	1	4
O=C(COc1ccc(S(=O)(=O)N2CCOCC2)cc1)NCc1ccccc1	-16	-2	-7	0	22	29*
CC(Oc1ccc(C(=O)c2ccccc2)cc1)C(=O)Nc1ccc(S(N)(=O)=O)cc1 (centres undefined)	23	14	1	18*	0	5
COc1ccc(CC(=O)Nc2ccc(S(=O)(=O)N(C)C3CCN(C)CC3)cc2)cc1	8	-4	-1	3	7	5
CC(CC(=O)Nc1ccc(Cl)c(S(=O)(=O)N2CCOCC2)c1)c1ccccc1 (centres undefined)	-15	3	-14	15*	5	21
Cc1cc(C)cc(NC(=O)CSc2nnc(CNC(=O)c3ccco3)n2C)c1	6	-2	6	0	-17	-8
COc1ccc(S(=O)(=O)NCC2CCCN(Cc3ccccc3Cl)C2)cc1 (centres undefined)	-14	-6	-24	0	3	51*
CCCc1cc(=O)oc2cc(OC3CCCCC3=O)ccc12 (centres undefined)	18	0	7	5	-11	-15
CCC(C)C(NC(=O)/C(=C\c1ccccc1)NC(=O)c1ccc(OC)cc1)C(=O)O (centres undefined)	19	-7	11	0	-1	-5
COc1ccc(C(=O)COc2ccccc2C(=O)Nc2ccccc2)cc1	16	-4	4	2	-10	-3
CCCN1C(=O)/C(=C/c2ccc(OCC(=O)OCC)cc2)NC1=S	21	2	4	11	-11	-4
CCCc1nc2c3ccccc3ccn2c1Cc1cccc(F)c1	15	-6	-26	1	-20	56*
Cc1nc2ccccn2c1-c1csc(NCc2ccco2)n1	-8	-1	4	5	-2	-3
Cc1ccccc1OCCC(=O)Nc1cc(S(=O)(=O)N2CCCCC2)ccc1N1CCN(C)CC1	-12	34*	-13	51*	8	19
Cc1ccc(NC(=O)C2CCN(S(=O)(=O)c3c(C)nn(C)c3C)CC2)c(Cl)c1	16	-4	6	2	37*	-9
CCOC(=O)[C@]12CCC=C1N(Cc1cccc3ccccc13)C(=O)[C@H](CC(=O)N1CCOCC1)C2	14	.	.	1	-21	.
CN(c1ccc([N+](=O)[O-])cc1)c1cc2c(c3c1ccn3C)C1CCC2C1 (centres undefined)	11	3	-6	6	-7	-7
COc1ccc(/C=C/C(=O)NCCCN2CCCC2)cc1	4	-8	-15	6	-2	41*
